Screening results deposited in PubChem BioAssay by National Center for Advancing Translational Sciences (NCATS).
Sampled rows, rich in hits. Any-hit rate of the full collection: about 10%.
G9a inh: blocks human histone lysine methyltransferase G9a. Q96KQ7. G9a H3K9 monomethylation, AlphaScreen, 2 h. Potency, µM (top dose mostly 102 µM), hits mostly inhibitors. 350,000 tested, 8.8% active. AID 504332; also: nearly all actives have a fitted effect of over 75% in size
Target sequence (Q96KQ7 913-1193 limits assumed): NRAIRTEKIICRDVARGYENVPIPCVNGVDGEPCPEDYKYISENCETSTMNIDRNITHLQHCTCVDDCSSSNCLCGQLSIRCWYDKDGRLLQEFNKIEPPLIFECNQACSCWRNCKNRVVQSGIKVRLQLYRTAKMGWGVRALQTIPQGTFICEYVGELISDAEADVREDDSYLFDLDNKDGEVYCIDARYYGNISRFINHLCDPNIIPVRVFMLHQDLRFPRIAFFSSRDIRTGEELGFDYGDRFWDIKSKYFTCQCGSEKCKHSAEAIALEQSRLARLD
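AlphaScreen read-out: biotin-H3K9 peptide (500 nM) methylation by 20 nM enzyme with 20 uM SAM, 2 h at room temperature after 15 min compound preincubation; anti-monomethyl H3K9 antibody plus donor/acceptor beads, 10 min dark.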
BAZ2B inh: blocks human BAZ2B. Q9UIF8. 360,000 tested, 4.4% active. Potency, µM (series often up to 114 µM), actives largely listed as inhibitors. AlphaScreen BAZ2B-H3K14Ac peptide displacement; also: nearly all actives have a fitted effect of over 60% in size
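AlphaScreen displacement of biotin-H3(5-23)K14Ac peptide (50 nM final) from BAZ2B (50 nM final) in PBS pH 7.4, 0.01% Tween-20; complex preformed 30 min RT, then compounds (top 110 uM) 30 min RT, beads 20 min dark.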
L3MBTL1 inh: inhibitors of human L3MBTL1; Potency, µM (titrated, usually from 57.1 µM), hits mostly inhibitors; Q9Y468; AlphaScreen L3MBTL1–H3K9me1 peptide binding; 230,000 tested, 0.66% active; also: nearly all actives have a fitted effect of over 60% in size
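AlphaScreen assay: L3MBTL1 (50 nM final) was preincubated 30 min at room temperature with biotinylated H3(1-15)K9me1 peptide (75 nM final), then 30 min with library compounds; streptavidin donor and nickel chelate acceptor beads (10 ug/mL final) added, 30 min dark.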
GLS inhibitor: glutaminase GLS (human) inhibition. O94925. GLS enzymatic activity, qHTS titration. Potency, µM (highest dose often 45.5 µM), hits mostly inhibitors. 410,000 tested, 0.21% active. AID 624170
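Human kidney-isoform GLS in 45 mM KH2PO4 pH 8.2, 0.02% Tween-20, with compound, started with 1mM L-Glutamine (added stock). Glutamate oxidase/HRP/Amplex red coupled fluorescence read at start and after 30 min at RT.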
JMJD2A Tudor inh: JMJD2A Tudor domain (human) inhibition. AlphaScreen JMJD2A-Tudor / H3K4me3 peptide binding. 390,000 tested, 4.4% active. O75164. Potency, µM (titrated, usually from 114 µM), actives largely listed as inhibitors; also: nearly all actives have a fitted effect of over 50% in size
HP1b binding inh: blocks HP1-beta chromodomain binding to methylated histone tails; AlphaScreen HP1-beta / biotin-H3K9me3 peptide binding; P83916; Potency, µM (series often up to 114 µM), hits mostly inhibitors; 390,000 tested, 0.56% active; also: nearly all actives have a fitted effect of over 70% in size
Target sequence (P83916 whole entry, looked up): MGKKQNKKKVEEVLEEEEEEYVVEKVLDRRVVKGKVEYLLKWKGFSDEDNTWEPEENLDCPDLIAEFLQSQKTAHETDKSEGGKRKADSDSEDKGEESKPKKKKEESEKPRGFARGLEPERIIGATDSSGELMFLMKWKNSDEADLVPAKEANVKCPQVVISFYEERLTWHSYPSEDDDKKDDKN
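HP1-beta protein (50 nM final) preincubated 30 min at room temperature with biotinylated H3(1-18)K9me3 peptide (50 nM) in PBS pH 7.4, 0.01% Tween-20, then compound added for 30 min. AlphaScreen streptavidin donor/nickel chelate acceptor beads (10 ug/mL final), 30 min dark, luminescence read.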
A number is an active result; . = inactive; ? = inconclusive; / = no result given; ! = a repeat was not active; [ ] = remark or other dose. Calls follow the shape of the dose curve; as a rule, active = well fitted curve in the direction sought with a large enough effect; inconclusive = small, poorly fitted or top-dose-only effect, or another doubt; inactive = no such curve, though single readings can be large; an effect the other way counts as inactive or inconclusive.

SMILES	G9a inh	BAZ2B inh	L3MBTL1 inh	GLS inhibitor	JMJD2A Tudor inh	HP1b binding inh
O=[N+]([O-])c1cccnc1Oc1ccc(OCc2ccccc2)cc1	.	.	/	.	.	.
CCOc1ccc(C(C)=O)cc1N1C(=O)C2C(C1=O)C1C=CC2C12CC2 (stereo not given)	.	50µM	.	.	.	.
Cc1ccc(OCC(=O)Nc2ccc(N(C)C)cc2)cc1	8.9µM	.	.	.	?	?
COCCNC(=O)c1cc2c(=O)n3cccc(C)c3nc2n1C	28µM	.	.	.	.	.
COC(=O)[C@H](CC(C)C)NC(=O)c1cc2c(cn1)[nH]c1ccccc12	7.9µM	.	/	.	?	?
O=C(Nc1nc2n(n1)C(c1ccc(F)cc1)CC(c1ccccc1)N2)c1ccco1 (stereo not given)	/	.	.	.	.	.
O=C(NCCSCc1ccc(Cl)cc1)C1CCN(S(=O)(=O)Cc2ccccc2)CC1	.	.	/	.	.	.
Cc1cccc(/C=C/C(=O)c2cc(Br)ccc(=O)c2O)c1	?	44.7µM	/	.	?	?
CCOC(=O)c1nc(Nc2ccc(C(=O)O)cc2)c2ccccc2n1	40µM	.	.	.	28µM	.
O=S(=O)(c1ccc(NC(=S)Nc2ccc3c(c2)OCO3)cc1)N1CCOCC1	?	.	.	.	.	.
CCOc1ccc(CC(=O)NNC(=S)Nc2ccccc2)cc1Br	25µM	.	/	.	.[11.4 µM]	.
COc1ccc(NC2CCCN(C(=O)c3cccs3)C2)cc1 (stereo not given)	50µM	?	/	.	.	.
Cn1c(=O)c2c(ncn2CCCC(=N)N2CCOCC2)n(C)c1=O	.[12.7 µM]	.	.	.	50.1µM	.
COc1ccc(-n2c(COc3ccc(C)cc3)n[nH]c2=S)cc1	/	.	.	.	.	.
O=C(NC(=S)N1CCN(c2ccccn2)CC1)c1ccccc1	39.8µM	.	.	.	.	.
COc1ccc(C2Nc3ccccc3C(=O)N2Cc2ccccc2Cl)cc1COc1ccc(NC(C)=O)cc1 (stereo not given)	/	/	/	/	.	/
COc1ccccc1NC(=S)N(CCc1ccc(OC)c(OC)c1)Cc1ccccn1	.	.	/	.	.	.
COC(=O)C(NNc1ccccc1)(NC(=O)c1ccc(F)cc1)C(F)(F)F (stereo not given)	35µM	.	.	.	.	.
CCN(CC)c1ccc2c(c1)CCCN2	1.8µM	45µM	.	/	/	/
COc1cc(/C=C/c2cc[n+](C)cc2)ccc1OCC(=O)Nc1ccccc1	13µM	.	/	.	.	.
CN1C(=O)/C(=C\c2cccc(OCc3ccccc3)c2)SC1=S	.	?	/	.	.	.
CC(/C=C1\SC(=S)N(NS(=O)(=O)c2ccccc2)C1=O)=C\c1ccccc1	16µM	45µM	.	.	?	.
COC(=O)c1c(NC(=O)c2nc3nc(C)cc(C(F)F)n3n2)sc2c1CCC2	.	.	.	.	.	.
CCc1ccc(C2NC(c3ccc(CC)cc3)C([N+](=O)[O-])C(C)(C)C2[N+](=O)[O-])cc1 (stereo not given)	.	.	.	.	.	.
O=C(N/C(=C\c1ccco1)C(=O)N1CCCC1CO)c1ccccc1 (stereo not given)	16µM	.	/	.	.	.
SMILES	G9a inh	BAZ2B inh	L3MBTL1 inh	GLS inhibitor	JMJD2A Tudor inh	HP1b binding inh
Cc1ccc2onc(CC(=O)Nc3ccc(C(C)C)cc3)c2c1	.	.	/	.	.	.
Clc1ccccc1OCc1nnc2n1CCCCC2	.	.	/	.	.[11.4 µM]	.
COc1cc(/C=N/NC(=O)c2ccccc2O)ccc1OCC(=O)Nc1ccccc1	.	79µM	.	.	.	.
CCOC(=O)c1c(C)n(C(=O)c2ccco2)c(=O)n1C(=O)c1ccco1	56µM	.	.	.	.	.
Cc1cc2oc(C(=O)Nc3sc4c(c3C(=O)NCC3CCCO3)CCC4)cc(=O)c2cc1C (stereo not given)	.	.	/	.	.	.
Nc1ccc(Br)c2c1C(=O)c1ccccc1C2=O	.[0.0925 µM]	10µM	?	.	?	?
Nc1nc(-c2ccccc2)c(CC(=O)O)s1	/	/	/	.	/	/
O=C(N/N=C/c1ccc2ncccc2c1)c1cccc([N+](=O)[O-])c1	79.4µM	.	/	.	?	.
